From ChEMBL document CHEMBL1157539, “Thousands of chemical starting points for antimalarial lead identification” (Nature, 2010)

Columns and labels:
Format in all cases: functional
Plasmodium falciparum [1] = test: GSK_TCMDC: Inhibition of Plasmodium falciparum 3D7 in whole red blood cells, using parasite LDH activity as an index of growth. Test compounds present at 2uM
Plasmodium falciparum [2] = test: GSK_TCMDC: Inhibition of Plasmodium falciparum Dd2 in whole red blood cells, using parasite LDH activity as an index of growth. Test compounds present at 2uM
HepG2 = test: GSK_TCMDC: Percent inhibition of human HepG2 cell line. Test compounds present at 10uM.

SMILES | Inhibition (Plasmodium falciparum [1]) | Inhibition (Plasmodium falciparum [2]) | Inhibition (HepG2)
Cc1cccc2nc(-c3cccc(-c4cccc(NC(=O)C5CC(=O)Nc6ccccc65)c4)c3)[nH]c12 (stereo not given) | 85% | 25% | 13%
O=C(/C=C/c1ccc(Cl)c(Cl)c1)NCCCCCN1CCCN(C(=O)Nc2cccc(C(F)(F)F)c2)CC1 | 96% | 0% | 45%
FC(F)(F)c1ccc2[nH]c(-c3ccc(-c4cccc(CNCc5ccccc5)c4)cc3)nc2c1.O=C(O)C(F)(F)F | 100% | 43% | 0%
CCC(C)NC(=O)Nc1ccc(-c2cccc(-c3nc4cc(C(F)(F)F)ccc4[nH]3)c2)cc1 (stereo not given) | 97% | 0% | 45%
Cl.N#Cc1ccc2c(c1)CN(CCC1CCC(NC(=O)c3cc4cnccc4[nH]3)CC1)CC2 (stereo not given) | 97% | 28% | 13%
Cc1cc(N2CCOCC2)nc2ccc(NC(=O)c3ccc(Cl)c([N+](=O)[O-])c3)cc12 | 98% | 15% | 12%
COc1ccc(C=NN=c2cc(C)[nH]c3ccc(C)cc23)c2ccccc12.Cl | 94% | 55% | 28%
CN(C)c1nc(NCc2ccccc2)nc(N/N=C/c2cc([N+](=O)[O-])ccc2O)n1 | 100% | 90% | 48%
CN1CCN(CCCN(Cc2ccc(-c3cccc(CNCc4ccc5c(c4)OCO5)c3)cc2)C(=O)CCC2CCCC2)CC1.O=C(O)C(F)(F)F | 92% | 85% | 24%
CCCCc1cc(NC2CCN(C)CC2)nc(Nc2ccccc2)n1 | 100% | 29% | 7%
CC(C)c1ccc(NC(=O)c2ccc(CN3CCCN(Cc4cccc(O)c4)CC3)cc2)cc1.O=C(O)C(F)(F)F | 100% | 58% | 51%
O=C(Nc1ccc(OC2CCN(Cc3ccccc3)CC2)c(Cl)c1)c1ccsc1.O=C(O)C(F)(F)F | 87% | 92% | 3%
O=C(/C=C/c1ccc(Cl)c(Cl)c1)NCCCCCN1CCCN(C(=O)Nc2ccc(Cl)cc2)CC1 | 100% | 0% | 21%
CNC(=O)c1cc(Nc2nnc(-c3ccc(C)c(S(=O)(=O)NC4CCCCC4)c3)c3ccccc23)ccc1OC | 87% | 61% | 0%
COc1ccc2ncc(C#N)c(CCN3CCC(NCc4ccc5c(c4)OCCO5)CC3)c2c1.Cl | 96% | 31% | 12%
CN1CCN(C(C(=O)NCc2cc(Cl)cc(Cl)c2)c2ccccc2-c2ccsc2)CC1 (stereo not given) | 95% | 80% | 11%
Cc1cccc2nc(-c3ccc(-c4ccc(CNCCN5CCNCC5)cc4)s3)[nH]c12.O=C(O)C(F)(F)F | 88% | 0% | 30%
COc1ccc(CN2CCC(CNCCc3ccccc3Oc3ccccc3)CC2)cc1.O=C(O)C(F)(F)F | 85% | 56% | 99%
COc1ccc2ncc(F)c([C@@H](O)CN3CCC(NCc4cc5c(cn4)OCS5)CC3)c2c1.Cl | 100% | 98% | 16%
Nc1ncc(-c2ccc(F)cc2)c2ccc(-c3cccc(F)c3)cc12 | 99% | 89% | 34%

SMILES | Inhibition (Plasmodium falciparum [1]) | Inhibition (Plasmodium falciparum [2]) | Inhibition (HepG2)
Cl.O=C(O[C@H]1CN[C@H](C#Cc2cc3c(Nc4ccc(OCc5cccc(F)c5)c(Cl)c4)ncnc3s2)C1)N1CCCC1 | 99% | 67% | 11%
O=C(/C=C/c1ccc([N+](=O)[O-])cc1)N1CCC(CCN2CCC(c3c[nH]c4ccccc34)CC2)CC1 | 100% | 48% | 60%
C[C@H](CNc1ccnc(Nc2ccc3[nH]c(=O)[nH]c3c2)n1)c1ccccc1 | 99% | 2% | 50%
CCN(C1CCCCC1)S(=O)(=O)c1ccc(OC)c(N2CCN(C(=O)C(Cl)(Cl)Cl)CC2)c1 | 100% | 85% | 0%
COc1ccccc1N(C)CCNc1cc(C)nc(Nc2ccc(C)cc2)n1 | 93% | 25% | 9%
CC1(C)C(=O)Nc2ccc3c(c21)CC1SC(=O)NN=C31 (stereo not given) | 96% | 92% | 6%
c1ccc(-n2cncn2)cc1 | 93% | 96% | 0%
CNC(=O)c1cc(S(=O)(=O)N2CCN(c3ccccn3)CC2)cs1 | 99% | 100% | 0%
O=C(Cn1c(CCc2cccc(F)c2F)cc(=O)c2ccccc21)N(CCN1CCCC1)Cc1ccc(-c2ccc(C(F)(F)F)cc2)cc1.O=C(O)C(O)C(O)C(=O)O | 99% | 57% | 89%
Nc1cc(-c2ccc(Br)cc2O)nc2ccccc12 | 100% | 50% | 23%
C[C@H](NC(=O)c1c(CN2CCC(N3CCCCC3)CC2)c(-c2ccccc2)nc2cc(O)ccc12)C1CCCCC1 | 99% | 72% | 77%
Cc1nnsc1C(=O)Nc1ccc(-c2cccc(-c3nc4cc(C(F)(F)F)ccc4[nH]3)c2)cc1 | 97% | 36% | 69%
CCc1cn2c3c(cc(C(=O)N[C@@H](Cc4ccccc4)[C@H](O)CNC4CCCCC4)cc13)N(C)S(=O)(=O)C2.O=CO | 99% | 99% | 20%
O=C(O)C(F)(F)F.OCCN1CCN(Cc2ccc(-c3ccc(-c4nc5cc(F)ccc5[nH]4)cc3)cc2)CC1 | 100% | 99% | 33%
CCCNc1nc(NCc2c(C)cccc2C)nc(NC(C)(C)C)n1 | 91% | 89% | 15%
c1ccc(Oc2ccc(Nc3ccnc(Nc4cccc(CNCCCN5CCOCC5)c4)n3)cc2)cc1 | 100% | 50% | 0%
O=C(Nc1cccc(C(F)(F)F)c1)c1ccc(S(=O)(=O)NCC2CCN(CC3CCCCC3)CC2)cc1.O=C(O)C(F)(F)F | 100% | 49% | 24%
CC(C)CCN1CCC(Oc2ccc(NC(=O)c3ccc4ncccc4c3)cc2Cl)C1.O=C(O)C(F)(F)F (stereo not given) | 95% | 14% | 33%
O=C(/C=C/c1ccc(Cl)c(Cl)c1)NCCCCCN1CCC(NC(=O)Nc2ccc(Br)cc2)CC1 | 100% | 7% | 36%
O=C(NCc1ccccc1)Nc1ccc(-c2cccc(-c3nc4cc(C(F)(F)F)ccc4[nH]3)c2)cc1 | 97% | 23% | 56%

SMILES | Inhibition (Plasmodium falciparum [1]) | Inhibition (Plasmodium falciparum [2]) | Inhibition (HepG2)
CC(C)C[C@@H](/C=N/N1CC(=O)NC1=O)NC(=O)[C@H](CC(C)C)NC(=O)c1ccc(OCCN2CCOCC2)cc1 | 94% | 79% | 11%
CC(C)c1ccc(NC(=O)c2ccc(C(=O)NC3CCN(Cc4ccccc4)CC3)cc2)cc1.O=C(O)C(F)(F)F | 88% | 7% | 30%
CCCNC(=O)C1Cc2c([nH]c3cc(Br)ccc23)C2(CCN(CCc3ccccc3)CC2)N1 (stereo not given) | 92% | 26% | 15%
CC(=O)C=C1CC(=O)N(C[C@@H](O)[C@H]2O[C@@H]3OC(C)(C)O[C@@H]3[C@H]2O)c2ccccc2N1 | 90% | 2% | 0%
CC(C)CCNC(=N)Nc1ccc(OCCCCCOc2ccc(NC(=N)NCCC(C)C)cc2)cc1 | 85% | 67% | 14%
CCc1c(CCNCCCCCNCCc2ccc(OC)c(OC)c2CC)ccc(OC)c1OC.Cl | 100% | 1% | 59%
Cc1cccc2nc(-c3cccc(-c4cccc(NC(=O)c5ccc(=O)[nH]n5)c4)c3)[nH]c12 | 100% | 32% | 10%
Nc1c2ccccc2nc2ccc(Cl)cc12 | 100% | 100% | 55%
CC(C)CNCc1cccc(-c2ccc(CN(C(=O)NCCc3ccccc3)C3CCN(Cc4ccccc4)CC3)cc2)c1.O=C(O)C(F)(F)F | 98% | 47% | 99%
O=C(Nc1cccc(CN2CCCN(Cc3cccc(Cl)c3)CC2)c1)c1ccc(Cl)c(Cl)c1.O=C(O)C(F)(F)F | 89% | 17% | 18%
COc1cc2c(C3CCN(CC4CCN(C(=O)/C=C/c5ccc(Cl)c(Cl)c5)CC4)CC3)c[nH]c2cn1 | 100% | 88% | 27%
CN(C)CC1c2[nH]c3ccccc3c2CCN1C(=O)Nc1ccc(Cl)c(Cl)c1.Cl (stereo not given) | 90% | 32% | 99%
CN(C)Cc1cccc(-c2ccc(NC(=O)c3ccc4c(=O)n(CCN5CCCCC5)cnc4c3)cc2)c1 | 100% | 67% | 23%
CCOc1ccc(-c2noc(-c3c[nH]c4ccccc4c3=O)n2)cc1 | 99% | 93% | 0%
Cc1c(N=O)cc(C(C)(C)C)c(O)c1C(=O)Nc1ccc([N+](=O)[O-])cc1Cl | 100% | 98% | 72%
Cc1nc2nc(N)nc(N)c2c(C)c1Cc1ccccc1I.Cl | 96% | 0% | 63%
O=C(Nc1ccc(-c2ccc(-c3nc4ccccc4[nH]3)s2)cc1)Nc1ccc(Cl)c(Cl)c1 | 100% | 99% | 89%
Cc1cc2ccc(/C=C/C(=O)NC3CCC(CCN4CCc5ccc(C#N)cc5CC4)CC3)cc2[nH]1.Cl (stereo not given) | 84% | 56% | 19%
Cc1ccc2nc(C)cc(N/N=C/c3ccc([N+](=O)[O-])cc3)c2c1 | 100% | 15% | 10%
CC(=O)N/N=C/[C@H](CCc1ccccc1)NC(=O)[C@H](CC(C)C)NC(=O)c1ccc(F)cc1 | 95% | 86% | 2%
